This passage reports growth results from PubChem BioAssay (NCI).

Common to all, as to experiment: NCI-60 one-dose screen, 48 h (100 = growth as untreated, 0 = no growth, -100 = all killed)
Conditions in all cases: 10 µM unless noted

Test [1] concerns HCT-15 colon.
Test [2] has as its system HT29 colon.
For test [3], the system named is SNB-75 CNS.
Test [4] has as its system SNB-19 CNS.
Test [5] deals with U251 CNS.
The test system of test [6] is PC-3 prostate.
Test [7] has as its system SK-MEL-5 melanoma.
Test [8] concerns UACC-62 melanoma.
Test [9] deals with SK-MEL-28 melanoma.

This is part of a sample that, as a whole, favours compounds with a hit. Of some 83,000 tested, about 20% had one in any assay.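 Interpretation: 100, growth as untreated; towards 0, rising growth inhibition; 0, no net growth; 0 to -100, cell death. Compounds scoring below 10 were considered active.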 Unmarked numbers belong to inactive results. Calls of active or inactive are those of the source.

Consider `O=C1/C(=C\C(Cl)=C/c2ccc([N+](=O)[O-])cc2)SC(=S)N1CCc1ccc(O)cc1`, for which the growth is -49.9% (active) in [1]; -15.3% (active) in test [2]; -27.7% (active) in test [3]; -59.7% (active) in test [4]; -88% (active) in [5]; -14.8% (active) in [6]. The growth in test [7] was -78.9% (active); in test [8] it was -30.8% (active); in [9], -61.2% (active).

For the molecule `C/C(=N\NC(=O)C(C)SC(C)C(=O)N/N=C(\C)c1cccnc1)c1cccnc1` (stereo not drawn), the growth in test [1] is 102%; in test [2], 94.1%; in test [3], 89.7%; in [4], 110%; in test [5], 110%; in [6], 101%. The growth is 98.4% in test [7], 101% in test [8] and 113% in test [9].

Consider `CC(=O)c1c(C)[nH]c(-c2nc3ccc(N4CCN(C)CC4)cc3[nH]2)c1-c1ccc2c(c1)OCCO2`, for which the growth was 8.46% (active) in test [1]; 14.2% in [2]; 1.99% (active) in test [3]; 51.3% in test [4]; 57.2% in test [5]; 45.8% in test [6]. In addition, the growth in [7] was 26.1%; in test [8], 20.9%; in test [9], 50.8%.

`COc1cc2nc(Cl)nc(Nc3cccc(C(=O)/C=C/c4ccc(F)cc4)c3)c2cc1OC`: the growth was -4.45% (active) in test [1]; 16.1% in test [2]; 88.3% in test [3]; 50.1% in [4]; 32.6% in [5]; 46.4% in test [6]. The figures for the growth in [7], in test [8] and in test [9] were 73.4%, 51.5% and 62.6%, respectively.

Regarding `CN(CSc1ccc(Cl)cc1)c1ccc(CSc2ccc(Cl)cc2)cc1`, the growth in test [1] is 62.8%; in test [2], 96.8%; in test [3], 86%; in test [4], 84.7%; in test [5], 53.6%; in [6], 38.4%. Also, the growth in [7] is 70.9%; in [8], 84%; in [9], 79.9%.

`C[C@H]1[C@H]2C3=CC[C@@H]4[C@@]5(C)C/C(=C/c6ccco6)C(=O)C(C)(C)[C@@H]5CC[C@@]4(C)[C@]3(C)CC[C@@]2(C(=O)N2CCOCC2)CC[C@@H]1C`: the growth in [1] is 40.2%; in test [2], 28.9%; in [3] it was 99.4%; in test [4] it was 71.3%; in test [5], 49.1%; in test [6], 39.1%. Further, the growth in test [7] is 72.1%; in test [8], 60.5%; in [9] it was 69.7%.

With `CN1CCN(c2nc(-c3csc(-c4cccs4)n3)cc3ccccc23)CC1`, the growth in [1] was 7.33% (active); in [2] it was -27.3% (active); in test [3] it was 54.5%; in [4] it was 66.1%; in [5], 28.8%; in test [6], 39.8%. For the same molecule, the growth in [7] was 43.7%; in [8], 33.6%; in [9] it was 68.9%.

As for `Cc1csc(-c2ccc3c(c2)COC3(CCCN(C)C)c2ccc(F)cc2)c1` (stereo not drawn), the growth in [1] is 14.4%; in test [2], -39.6% (active); in test [3], 32%; in test [4] it was 74.8%; in test [5], -45.1% (active); in [6], 28%. In addition, the growth in [7] was 73.6%; in test [8] it was -73.6% (active); in test [9] it was 37.5%.

On to `Nc1c2c(nc3ccc(Cl)cc13)CC(c1ccc(O)cc1)CC2=O` (stereo not drawn), for which the growth is 29.3% in test [1]; 101% in [2]; 30.5% in test [3]; 45.8% in [4]; 47.2% in test [5]; 49.2% in test [6]. The growth in [7] is 23.6%; in test [8], 32.8%; in [9], 57%.

Consider `CCSc1ncnc2c1ncn2C1OC(CO)C(O)C1O` (stereo not drawn), for which the growth in test [1] is 30.9%; in test [2], 19.1%; in [3] it was 57%; in test [4], 34.1%; in test [5], 54.5%; in test [6], 16.8%. Moreover, the figures for the growth in test [7], in [8] and in test [9] were 32.6%, 50.7% and 83.1%, respectively.

Regarding `Cn1c2c(c3ccc(Cl)cc31)-n1cccc1C2=O`, the growth is 83.5% in test [1]; 70.8% in test [2]; 87.5% in test [3]; 85.5% in [4]; 89.3% in test [5]; 101% in [6]. Besides, the growth was 98.4% in [7], 89.8% in test [8] and 109% in test [9].

In the case of `Nc1c2c(nc3ccc(Br)cc13)CC(c1ccccc1)CC2=O` (stereo not drawn), the growth in test [1] is 21.9%; in [2], 15.7%; in test [3], -1.66% (active); in [4] it was 37%; in [5], 41.8%; in [6], 40.4%. The values for the growth in test [7], in test [8] and in test [9] were 20.1%, 38.1% and 55.5%, respectively.

Regarding `Cc1cc(C)nc(NC(N)=NCCc2ccccc2)n1`, the growth in test [1] was 55%; in [2], 13.5%; in [3], 23.7%; in test [4], 46.8%; in test [5], 31.6%; in test [6], 37.7%. Besides, the growth in [7] was 22%; in test [8] it was 38%; in test [9] it was 33.8%.

Take `COc1ccc(/C=C2\N=C(c3ccccc3)N(c3cc(OC)c(OC)cc3C(=O)N3N=C(C)CC3=O)C2=O)cc1`: the growth in [1] is 90%; in test [2], 99.7%; in test [3], 87.6%; in test [4], 99.5%; in test [5], 102%; in test [6], 89.4%. Also, the growth is 77.3% in test [7], 65.5% in test [8] and 95.2% in test [9].

With `Cc1ccc2c(c1)c1nc3cc(C)c(C)cc3nc1n2CCN(C)C`, the growth in [1] is 3.18% (active); in [2], 19%; in [3], 23.9%; in test [4], 17.1%; in test [5], 23.7%; in [6], 25%. In addition, the growth is 15.4% in [7], 12.3% in test [8] and 17.2% in test [9].

Regarding `Cn1cccc1/C=C1/SC(=S)N(CCc2ccc(O)cc2)C1=O`, the growth is 22.7% in test [1]; 94.9% in test [2]; 41.2% in [3]; 47.2% in test [4]; 41.8% in [5]; 69% in test [6]. For the same molecule, the growth in test [7] was 44.2%; in test [8], 24.9%; in test [9], 57.3%.

Turning to `CC1(C)C(=O)/C(=C\c2ccco2)C[C@]2(C)[C@H]3CC[C@@H]4[C@@H](C(=O)/C=C/c5ccco5)CC[C@@]4(C)[C@]3(C)CC[C@@H]12`, the growth in test [1] was 79.6%; in [2] it was 75.7%; in test [3], 68.1%; in [4] it was 46.8%; in [5] it was 50.7%; in test [6], 80.4%. In addition, the growth in test [7] was -49.9% (active); in test [8] it was 12.5%; in test [9], 32.1%.

As for `Cc1cccc2c1NC(=O)[C@@]21[C@H](C(=O)c2ccccc2)[C@]2(C(=O)Nc3ccccc32)[C@H]2CCCN21`, the growth in [1] is 9.8% [100 µM] (active); in [2], 3.18% [100 µM] (active); in test [3], -25.4% [100 µM] (active); in [4] it was -5.94% [100 µM] (active); in [5] it was 1.7% [100 µM] (active); in [6], 21.7% [100 µM]. In addition, the growth in test [7] was 31% [100 µM]; in test [8] it was 22.5% [100 µM]; in test [9], 46.4% [100 µM].

Regarding `CC1(C)C(=O)CC[C@]2(C)[C@H]3C(=O)C=C4[C@@H]5C[C@@](C)(C(=O)NCCNCCN)CC[C@]5(C)CC[C@@]4(C)[C@]3(C)CC[C@@H]12`, the growth in test [1] was 99.4%; in [2], 98%; in [3], -29.7% (active); in test [4] it was 98.4%; in test [5], 88.3%; in test [6], 90.4%. The growth in test [7] was 96.8%; in test [8], 98.1%; in test [9], 104%.

As to `O=C(/C=C/c1cccc2ccccc12)Nc1ncc(Cc2ccccc2)s1`, the growth in [1] is 12.2%; in [2], 14.1%; in test [3], -17.2% (active); in test [4], 9.85% (active); in [5], 1.44% (active); in test [6] it was 30.3%. Also, the growth in test [7] is 10.6%; in [8], 15.9%; in test [9], 44.1%.

On to `Cc1cc(C)n(Cc2cc(C(C)(C)C)cc(C(C)(C)C)c2)c(=O)c1C#N`, for which the growth in [1] was 86.8%; in test [2], 99.4%; in test [3], 96.1%; in test [4], 95.8%; in [5], 97.9%; in test [6], 79%. Also, the growth in test [7] is 90.7%; in test [8] it was 72.8%; in test [9] it was 102%.

`COc1ccc2nc(-c3cc(-c4cc(OC)c(OC)c(OC)c4)n[nH]3)[nH]c2c1`: the growth in [1] is 15.1%; in test [2], 42.7%; in [3], -2.76% (active); in test [4] it was 50.1%; in test [5], 39.3%; in test [6] it was -22.8% (active). For the same molecule, the growth is -92.9% (active) in test [7], -53.6% (active) in test [8] and -17.6% (active) in test [9].

As for `COc1ccc(OCC(CO)N2CCN(c3ccccc3)CC2)cc1` (stereo not drawn), the growth in test [1] is 102%; in test [2] it was 98.2%; in test [3], 97.4%; in test [4], 96.6%; in [5], 97.3%; in test [6], 84.6%. Also, the results for the growth in test [7], in [8] and in [9] were 104%, 97.2% and 103%, respectively.

For `N#C/C(=C\c1ccc(-c2ccc(Br)cc2)o1)c1nc(-c2cccs2)cs1`, the growth is 98.8% in test [1]; 105% in test [2]; 97% in [3]; 95.1% in test [4]; 99.3% in [5]; 95.9% in [6]. Also, the growth is 99.6% in test [7], 86.2% in test [8] and 99.1% in test [9].

`O=C1C(=O)c2ccccc2C(O)=C1CCCc1ccc(C2CCCCC2)cc1`: the growth is 41.4% in test [1]; 41.8% in test [2]; 54.9% in test [3]; 39.9% in test [4]; 45.4% in [5]; 39.2% in test [6]. Moreover, the growth is 20.6% in test [7], 47.9% in [8] and 47.4% in test [9].

For the molecule `COC(=O)[C@]12CC[C@@H](C(C)=O)[C@@H]1[C@H]1CC[C@@H]3[C@@]4(C)C/C(=C/c5cccnc5)C(=O)C(C)(C)[C@@H]4CC[C@@]3(C)[C@]1(C)CC2`, the growth in [1] was 23.2%; in test [2], 16.5%; in test [3], 110%; in [4] it was 67.7%; in [5] it was 56.6%; in [6], 24.4%. For the same molecule, the values for the growth in test [7], in [8] and in test [9] were 39.8%, 34.5% and 31.5%, respectively.

For `COc1cc(-c2cc(-c3nc4ccc(F)cc4[nH]3)[nH]n2)cc(OC)c1OC`, the growth in test [1] was 24.1%; in [2], 69.3%; in test [3] it was 15.2%; in [4] it was 70.8%; in test [5], 46.2%; in test [6], -18.1% (active). For the same molecule, the results for the growth in test [7], in [8] and in test [9] were -50.2% (active), -25.4% (active) and 7.54% (active), respectively.
